HT1080 IDH1KD tx: toxicity to HT-1080 IDH1 knockdown cells (counter line) | actives 2% (n = 360,000) | Potency, µM (series often up to 46.1 µM), for inactives: top-dose activity, negative = toxicity, most hits filed as cytotoxic | HT-1080 IDH1 knockdown viability, ATP luminescence, 48 h;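 also: 0% = DMSO wells and -100% = cell-free medium wells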
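Luminescent ATP read-out (CellTiter-Glo, 10 min at room temperature) after 48 h compound exposure at 37 °C gave viability of IDH1-knockdown HT-1080 cells. Activity was normalised to DMSO and cell-free wells, then fitted as concentration-response curves.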
KB-V1 MDR tox: kills drug-selected multidrug resistant KB-V1 cells | KB-V1 MDR cells viability, CellTiter-Glo, 72 h | actives 3.4% (n = 400,000) | Potency, µM (highest dose often 46.1 µM), actives largely listed as cytotoxic | AID 1347076; also: % is scaled to controls: 0 for no effect and ±100 for the full control effect; nearly all actives have a fitted effect of over 60% in size
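Luminescent ATP read-out (CellTiter-Glo, 10 min) measures survival of drug-selected KB-V1 MDR cells after 72 h, 37 degrees C compound exposure. Medium: phenol-red-free DMEM, 10% FBS. Values from fitted concentration-response curves.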
KB-3-1 tox: kills parental KB-3-1 adenocarcinoma cells; Potency, µM (top dose mostly 46.1 µM), most hits filed as cytotoxic; actives 1.4% (n = 400,000); KB-3-1 viability, CellTiter-Glo ATP luminescence, 72 h; AID 1347075; also: % is scaled to controls: 0 for no effect and ±100 for the full control effect; nearly all actives have a fitted effect of over 60% in size
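Viability of parental KB-3-1 cells, measured by CellTiter-Glo luminescence, followed a 72 h incubation at 37 °C with pinned compounds in phenol-red-free DMEM containing 10% FBS.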
SW480 rereplic: inducers of DNA re-replication in SW480 colon cancer cells; actives 1.8% (n = 340,000); AID 624297; SW480 DNA re-replication, Hoechst DNA content imaging, 48 h; Potency, µM (top dose mostly 46.1 µM), for the others: at the top dose re-replication activation, actives largely listed as activators; also: % of control where 0% means no effect; nearly all actives have a fitted effect of over 55% in size
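Hoechst fluorescence of nuclei (405 nm excitation, 500-530 nm emission) measured by plate-scanning imager after 48 hr compound exposure at 37 C; re-replication scored as increased number of nuclei with elevated intensity.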
HT1080-NT tox: kills 2HG-producing HT-1080-NT fibrosarcoma cells; HT-1080-NT fibrosarcoma viability, CellTiter-Glo ATP luminescence, 48 h; Potency, µM (highest dose often 46.1 µM), without a hit: at the top dose activity, negative = less viability, usual class: cytotoxic; actives 1.6% (n = 360,000);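 also: NT is the 2HG producing partner of a matched IDH1 knockdown line; 0% = DMSO-treated cells and -100% = media-only wells without cells; nearly all actives have a fitted effect of over 55% in size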
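Viability by CellTiter-Glo luminescence after 48 h compound exposure at 37C of HT-1080-NT cells (750/well, RPMI, 5% FBS). % activity scaled between DMSO wells and medium-only wells, then curve-fitted and categorized by curve class.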
MCF10A rerep: DNA re-replication induction in MCF 10a cells; MCF 10A DNA re-replication, Hoechst nuclear intensity, 48 h; Potency, µM (series often up to 46.1 µM), for the others: at the highest dose activity, positive = re-replication, hits mostly activators; actives 2.9% (n = 350,000); AID 624296; also: % of control where 0% means no effect; nearly all actives have a fitted effect of over 50% in size
The depositor's hits bear a star; ! = a repeat was not active. Hits are enriched below; roughly 7.9% of the tested compounds scored in any of these assays. Calls follow the shape of the dose curve; as a rule, active = well fitted curve in the direction sought with a large enough effect; inconclusive = small, poorly fitted or top-dose-only effect, or another doubt; inactive = no such curve, though single readings can be large; an effect the other way counts as inactive or inconclusive. Potency is read from the fitted curve at half-maximal effect.

Screening CC1=C(C(=O)N2CCCC(N3CCN(c4cccc(Cl)c4)CC3)C2)OCCO1 (centres undefined) returned HT1080 IDH1KD tx 25%, KB-V1 MDR tox inconclusive, KB-3-1 tox inactive, SW480 rereplic 1%, HT1080-NT tox 0% and MCF10A rerep 11%.
Screening CC(C)c1ccc(CC(=O)N2CCC2(C)C(=O)Nc2ccc3c(c2)OCO3)cc1 (centres undefined) returned HT1080 IDH1KD tx inconclusive, KB-V1 MDR tox 21µM*, KB-3-1 tox inconclusive and HT1080-NT tox -11%.
For CCOC(=O)N1CCN(c2nc(C)cc(C(F)(F)F)n2)CC1 the results were HT1080 IDH1KD tx 1%, KB-V1 MDR tox inactive, KB-3-1 tox inactive, SW480 rereplic -8%, HT1080-NT tox 0% and MCF10A rerep 10%.
COc1cc(-c2cc(NC(C)=O)c3ncc(-c4cc(OC)c(OC)c(OC)c4)n3c2)cc(OC)c1OC was read as HT1080 IDH1KD tx 13µM*, KB-V1 MDR tox inconclusive, KB-3-1 tox inconclusive and HT1080-NT tox 23µM*.
C/C(=N\NC(=O)C1(C)CC1(Br)Br)c1ccc(NC(=O)c2ccc(C)o2)cc1 (centres undefined) was read as HT1080 IDH1KD tx -9%, KB-V1 MDR tox 21µM*, KB-3-1 tox inconclusive, SW480 rereplic 2%, HT1080-NT tox 0% and MCF10A rerep inconclusive.
For O=C(Nc1nc(-c2ccc(Cl)s2)cs1)c1ccncc1 the results were HT1080 IDH1KD tx -3%, KB-V1 MDR tox 6.5µM*, KB-3-1 tox inconclusive, SW480 rereplic -3%, HT1080-NT tox 1% and MCF10A rerep 2%.
CCN(CC)CCCNc1ccc2ncn3c4ccc(O)cc4c(=O)c1c23 was read as HT1080 IDH1KD tx inconclusive, KB-V1 MDR tox inconclusive, KB-3-1 tox 23µM*, SW480 rereplic 7.3µM*, HT1080-NT tox -24% and MCF10A rerep inconclusive.
CCOC(=O)Nc1cccc(Nc2ccccc2)c1 was read as HT1080 IDH1KD tx -15%, KB-V1 MDR tox inactive, KB-3-1 tox inactive, SW480 rereplic 2%, HT1080-NT tox 1% and MCF10A rerep 17%.
For COc1cccc(/C=N/NC(=O)CNC(=O)COc2ccccc2)c1O the results were HT1080 IDH1KD tx inconclusive, KB-V1 MDR tox inactive, KB-3-1 tox inactive, SW480 rereplic 3.3µM*, HT1080-NT tox inconclusive and MCF10A rerep 6%.
CSc1ccc(N2CCN(CCCNC(=O)Nc3ccccc3F)CC2)cc1 was read as HT1080 IDH1KD tx -1%, KB-V1 MDR tox inconclusive, KB-3-1 tox inactive, SW480 rereplic -2%, HT1080-NT tox 7% and MCF10A rerep inconclusive.
CCOC(=O)/C=C1\CN(Cc2cc(OC)c(OC)c(OC)c2)S(=O)(=O)c2ccccc21 was read as HT1080 IDH1KD tx -10%, KB-V1 MDR tox 10µM*!, KB-3-1 tox inconclusive, SW480 rereplic 1%, HT1080-NT tox inconclusive and MCF10A rerep inconclusive.
For CCn1c(C)cc(C(=O)CSc2nnc(-c3ccco3)o2)c1C the results were HT1080 IDH1KD tx -5%, KB-V1 MDR tox inconclusive, KB-3-1 tox inactive, SW480 rereplic 6.5µM*, HT1080-NT tox -9% and MCF10A rerep 21%.
`COc1cc(/C=N/NC(N)=S)cc(Br)c1OCc1ccccc1F` gave HT1080 IDH1KD tx -19%, KB-V1 MDR tox 18µM*, KB-3-1 tox inactive, SW480 rereplic 5%, HT1080-NT tox -10% and MCF10A rerep inconclusive.
`Cc1cc(C)n(-c2ccc(C(=O)N3CCc4ccccc43)cc2)n1` gave HT1080 IDH1KD tx -10%, KB-V1 MDR tox inconclusive, KB-3-1 tox inconclusive, SW480 rereplic 3%, HT1080-NT tox -12% and MCF10A rerep 6%.
CSc1ccc(C(c2c(C(=O)O)[nH]c3ccccc23)c2c(C(=O)O)[nH]c3ccccc23)cc1 was read as HT1080 IDH1KD tx -6%, KB-V1 MDR tox inactive, KB-3-1 tox inactive, SW480 rereplic inconclusive, HT1080-NT tox -5% and MCF10A rerep 21µM*.
Cc1ccc2c(C)nc(Nc3ncc4c(n3)CCCC4=O)nc2c1 was read as HT1080 IDH1KD tx -2%, KB-V1 MDR tox inactive, KB-3-1 tox inactive, SW480 rereplic -12%, HT1080-NT tox -1% and MCF10A rerep -4%.
Screening CS(=O)(=O)c1ccc(-c2cccc(NC(=O)COc3ccc(Cl)cc3)c2)nn1 returned HT1080 IDH1KD tx inconclusive, KB-V1 MDR tox inactive, KB-3-1 tox inconclusive, SW480 rereplic inconclusive, HT1080-NT tox -26% and MCF10A rerep 5%.
For CC1(C(=O)Nc2ccc3c(c2)OCCO3)CCN1C(=O)Cc1ccc(-c2ccccc2)cc1 (centres undefined) the results were HT1080 IDH1KD tx inconclusive, KB-V1 MDR tox 18µM*, KB-3-1 tox inconclusive and HT1080-NT tox inconclusive.
`Cc1cc(NC(=O)COC(=O)COc2ccc(Cl)c(C)c2)no1` gave HT1080 IDH1KD tx 11%, KB-V1 MDR tox inconclusive, KB-3-1 tox inactive and HT1080-NT tox 9%.
`Cc1sc2nc(SCCN(C)C)n(-c3ccccc3)c(=O)c2c1-c1ccc(F)cc1` gave HT1080 IDH1KD tx -8%, KB-V1 MDR tox inactive, KB-3-1 tox inactive, SW480 rereplic 18µM*, HT1080-NT tox -7% and MCF10A rerep inconclusive.
Oc1cccc(C(Nc2nccs2)c2ccc3cccnc3c2O)c1 (centres undefined) was read as HT1080 IDH1KD tx 18µM*, KB-V1 MDR tox inconclusive, KB-3-1 tox 3.3µM*, SW480 rereplic inconclusive, HT1080-NT tox 29µM* and MCF10A rerep 12µM*.
Screening COc1ccc(CCNC(=O)C(C)n2c(=O)cc(-c3ccccc3)c3c(C)nn(C)c32)cc1OC (centres undefined) returned KB-V1 MDR tox inactive and KB-3-1 tox inactive.
`CCOC(=O)c1cc(C)sc1NC(=O)c1ccc(Cl)s1` gave HT1080 IDH1KD tx 21%, KB-V1 MDR tox inactive, KB-3-1 tox inactive, SW480 rereplic 1%, HT1080-NT tox inconclusive and MCF10A rerep 3.3µM*.
Cc1cccc2cc(CN(C(=O)c3cccc([N+](=O)[O-])c3)C(C)C)c(=O)[nH]c12 was read as HT1080 IDH1KD tx 14%, KB-V1 MDR tox inconclusive, KB-3-1 tox inactive, SW480 rereplic -8%, HT1080-NT tox 7% and MCF10A rerep 5%.
Screening O=C(NC1CCCC1)C(c1ccc(F)cc1)N(C(=O)Cc1cccs1)c1ccc2c(c1)OCCO2 (centres undefined) returned HT1080 IDH1KD tx 3%, KB-V1 MDR tox inactive, KB-3-1 tox inactive, SW480 rereplic 21%, HT1080-NT tox 0% and MCF10A rerep inconclusive.
